From PubChem BioAssay (Tox21)
Results filed as inconclusive are left out. Calls of active or inactive are those of the source. Calls come from the whole dose curve; as a rule, active = well fitted cell-killing curve with a large enough effect in the repeat runs; inconclusive = weak or mixed curves, or effect the other way; inactive = flat fitted curve, though single readings scatter.
% is set by controls: 0 for no effect and ±100 for the full control effect; potency is the fitted concentration of half-maximal effect.

Experiment: qHTS RealTime-Glo MT Cell Viability Assay in HEK293 cells - 40 hour (AID 1224874); note: nearly all actives have a fitted effect of over 50% in size
Conditions: RealTime-Glo luminescence; max response: stronger effect = lower value
From the text: U.S. Tox21 Program National Center for Advancing Translational Sciences [NCATS] NIH Chemical Genomics Center [NCGC] U.S. Environmental Protection Agency [EPA] National Institutes of Environmental Health Sciences [NIEHS] National Toxicology Program [NTP] U.S. Food and Drug Administration [FDA] Tox21 Assay Overview: Measure of cell viability is critical in the cell-base assay. Analysis of cell viability is necessary for the characterization of cell responses to cytotoxic drugs and environmental stress. A RealTime-Glo MT Cell Viability Assay to monitor cell viability in real time of continues cell culture during 40 hours of compound treatment was used to screen Tox21 10K library compounds in Hek293 cells. The RealTime-Glo MT Cell Viability Assay is a nonlytic, homogeneous, bioluminescent method to measure cell viability in real time using a simple, plate-based method. The assay involves adding NanoLuc luciferase and a cell-permeant prosubstrate to cells in culture. Viable cells reduce the proprietary prosubstrate to generate a substrate for NanoLuc luciferase. This substrate diffuses from cells into the surrounding culture medium, where it is rapidly used by the NanoLuc Enzyme to produce a luminescent signal. The signal correlates with the number of viable cells, making the assay well suited for cytotoxicity studies.
Tox21 Assay Protocol Summary: The mixture of Hek293 cell suspension and reagents were dispensed at 600cells/6 ul/well in 1536-well tissue culture treated black solid bottom plates using a Multidrop dispenser. After the assay plates were incubated at a 37 C/5% CO2 incubator for 5 hours, 23 nL of compounds dissolved in DMSO, positive and negative controls was transferred to the assay plate by a pintool work station. The plates were incubated at 37 C for 40 hours. The luminescence intensity were measured at 0h, 8h, 16h, 24h, 32h and 40h time points using ViewLux plate reader during compound treatment.
In the case of `O=C(O)C(=O)Cc1ccccc1`, the max response is reported as 14.4% (inactive). In the case of `CC(CC=O)CCCC(C)(C)O` (stereo not given), the max response is reported as 3.36% (inactive). For `CCCCCCOc1ccccc1C(N)=O`, the Potency was 10.7 µM (active). For `O=C(OCC(COC(=O)c1cccnc1)(COC(=O)c1cccnc1)COC(=O)c1cccnc1)c1cccnc1`, the max response was 10.7% (inactive). With `NNc1nnc(NN)c2ccccc12` the max response was 0.221% (inactive). In the case of `CC(=O)NCCCCCC(=O)O`, the max response is reported as 5.61% (inactive). With `CCCCCOC(=O)CCC` the max response was -0.243% (inactive). For `CCCC(=O)C(C)=O`, the max response was -1.51% (inactive). In the case of `CCCCCCN`, the max response is reported as 9.84% (inactive). For `CCn1ccc(NS(=O)(=O)c2ccc(N)cc2)nc1=O`, the max response was 5.4% (inactive). With `COc1cc(N)ccc1C` the max response was 8.05% (inactive). For `CC(C)CC(=O)O`, the max response was 6.56% (inactive). In the case of `CCOCCOCCOCC`, the max response is reported as 4.8% (inactive). In the case of `CCCCCCOC(=O)CC`, the max response is reported as 2.45% (inactive). In the case of `Cc1ccccc1N=O`, the max response is reported as 9.08% (inactive). In the case of `NS(=O)(=O)c1ccc(NC(=O)CCC(=O)O)cc1`, the max response is reported as 3.03% (inactive). In the case of `c1ccc2c(c1)ccc1c3ccccc3ccc21`, the max response is reported as 6.22% (inactive). With `CC(=O)c1sc(C)nc1C` the max response was -23.3% (inactive). For `CC(S)C(=O)NCC(=O)O` (stereo not given), the max response was 11.2% (inactive). With `C=C(C)C1CCC(C)(O)CC1` (stereo not given) the max response was 2.04% (inactive). For `Cc1ccc(C=O)cc1C`, the max response was 2.17% (inactive). In the case of `C=C(C)C(=O)OCCNC(C)(C)C`, the max response is reported as 0.848% (inactive). In the case of `O=C(OCC(O)CO)c1ccccc1Nc1ccnc2c(C(F)(F)F)cccc12` (stereo not given), the Potency is reported as 3.79 µM (active). In the case of `Nc1ccc([N+](=O)[O-])c(N)c1`, the max response is reported as -10.3% (inactive). With `CCCCCCCCC1CCC(=O)O1` (stereo not given) the max response was -1.86% (inactive). For `CC(C)(C)c1nnc(NS(=O)(=O)c2ccc(N)cc2)s1`, the max response was 2.09% (inactive). For `CCCOC(OCCC)OCCC`, the max response was 6.14% (inactive). In the case of `CCC(C)NC(N)=O` (stereo not given), the max response is reported as 0.218% (inactive). For `COC(=O)C1CC(=O)C(C(=O)OC)CC1=O` (stereo not given), the max response was -0.164% (inactive). With `CN(C)c1ccc(C=O)cc1` the max response was 14.8% (inactive). With `COC(=O)[C@@H]1[C@H]2C[C@H]3c4[nH]c5ccccc5c4CCN3C[C@@H]2CC[C@@H]1O` the max response was -22.3% (inactive). With `CCCCCCCCSCC` the max response was 7.92% (inactive). In the case of `CC(=O)Nc1ccc(S(=O)(=O)Cl)cc1`, the max response is reported as -6.18% (inactive). For `CNC(=O)[C@H]1O[C@@H](n2cnc3c(NCc4cc(Cl)ccc4OCc4cc(C)no4)ncnc32)[C@H](O)[C@@H]1N`, the max response was 0.414% (inactive). For `On1nnc2ccccc21`, the max response was -15.2% (inactive). With `CO[C@@H]1[C@@H](OC(N)=O)[C@@H](O)[C@H](Oc2ccc3c(O)c(NC(=O)c4ccc(O)c(CC=C(C)C)c4)c(=O)oc3c2C)OC1(C)C` the max response was 7.28% (inactive). For `CC(C)c1ccc2cc(C(C)C)ccc2c1`, the max response was 11.1% (inactive). In the case of `O=S(=O)(O)c1ccc2cc(O)c(S(=O)(=O)O)cc2c1`, the max response is reported as -1.21% (inactive). With `CCCCCCCCCC(C)=O` the max response was 10.3% (inactive). In the case of `COc1cc2c(cc1OC)C(=O)CC2`, the max response is reported as -24.5% (inactive).
